CYP2C19 inhib: blockers of cytochrome P450 2C19 activity – biochemical, luminescence, ADME assay, primary screen; CYP2C19 Supersomes, luciferin-H EGE luminescence, 30 min; inhibition, % at 5 µM; 96,000 tested, 21% active;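 active = CYP2C19 inhibition above a set limit at 5 µM in the primary screen, cut at about 50% in these data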;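 note: plate controls were negative control wells for no effect and 2.5 mM tranylcypromine positive control for full effect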
CYP2C9 inhib: blockers of cytochrome P450 2C9 activity – biochemical, luminescence, ADME assay, primary screen; P11712; CYP2C9 Supersomes, luciferin-H conversion; inhibition, % at 5 µM; 96,000 tested, 20% active;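 active = blocking of liver enzyme CYP2C9 beyond about 50% at 5 µM, limit read from the data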
CYP2C9 act: human CYP2C9 activators, primary screen, biochemical, luminescence | 96,000 tested, 1.4% active | recombinant CYP2C9, luciferin-H conversion; active compounds read high; factor 1 = untreated enzyme, 0 = blocked | activation factor at 5 µM | Cytochrome P450 2C9 (Homo sapiens), P11712;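 active = activation factor of 2 or more for CYP2C9 at a 5 µM dose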;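 note: 0 = sulfaphenazole-blocked wells and 1 = vehicle-only wells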
Pyk2 oligo antag: antagonists of Pyk2 self-association, primary screen, Q293 cells, FERM NanoBiT luminescence, HTS; active compounds read low; 99,000 tested, 0.83% active; AID 1347419, 2020; z-score (the deposit names both 25 µM and 10 µM);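 active = Z-score of -3 or lower, scaled per plate to the spread of control and sample wells; inactive = z-score above -3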;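 note: negative z-score means lost luminescence so less FERM oligomerization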
CYP2C19 activ: human CYP2C19 activators, primary screen, biochemical, luminescence. recombinant CYP2C19, luciferin-H EGE luminescence; active compounds read high; 0 = fully inhibited enzyme, 1 = untreated enzyme. activation factor at 5 µM. 96,000 tested, under 10 active. AID 1025, 2008;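 active = activation factor of at least 2 at 5 µM in the primary screen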;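 note: 0 = wells with 2.5 mM tranylcypromine and 1 = vehicle-only wells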
Starred values were filed as active, the others as inactive; / = no result given. Only some compounds are listed: those with a hit (about 28% of all), similar ones and a draw of the others.

SMILES	CYP2C19 inhib	CYP2C9 inhib	CYP2C9 act	Pyk2 oligo antag	CYP2C19 activ
COc1ccc(NC(=O)c2noc3c2CCC3)cc1	62*	27	0.7	0.92	0.4
O=C(N/N=C/c1c[nH]c2ccc(Br)cc12)c1ccn(Cc2ccc(Cl)cc2Cl)n1	14	35	0.7	-0.19	0.9
COc1cc(C(=O)N(Cc2ccccn2)CC2CCCO2)cc(OC)c1OC (stereo not drawn)	14	-18	1.2	0.54	0.9
CCNC(=S)NNC(=O)Cn1nc(C)cc1C	-7	-2	1	-0.48	1.1
CCOc1ncccc1C(=O)OCC(=O)NCCc1ccc(OC)cc1	81*	58*	0.4	0.55	0.2
O=C(NCc1cccnc1)c1sc2ccccc2c1Cl	88*	33	0.7	-0.22	0.1
COc1ccccc1N1CCN(C(=O)CSc2nnc3n2C(C)(C)Cc2ccccc2-3)CC1	92*	38	0.6	0.56	0.1
O=C(COc1ccc(-n2cnnn2)cc1)NCCc1ccc(F)cc1	4	11	0.9	0.74	1
O=C(/C=C/c1ccccc1)CC(O)(c1ccccc1)C(F)(F)C(F)F (stereo not drawn)	46	43	0.6	-2.9	0.5
COc1ccc(NS(=O)(=O)c2cccc(-c3nnc(-c4ccccc4)o3)c2)cc1	/	/	/	-0.3	/
CC(=O)Nc1ccc(S(=O)(=O)N2CCN(c3cccc(C)c3C)CC2)cc1	40	75*	0.2	/	0.6
Cc1ccc(O)c(C2=NOC(O)(C(F)(F)F)C2)c1 (stereo not drawn)	68*	17	0.8	0.75	0.3
COc1ccc(S(=O)(=O)NCCC(=O)NC(C)c2ccccc2)cc1 (stereo not drawn)	2	-94	1.9	0.41	1
COc1cc(CC(=O)OCC(=O)Nc2cc(S(=O)(=O)N3CCCC3)ccc2Cl)cc(OC)c1OC	-14	-48	1.5	1.5	1.1
CCC1Oc2ccc(C)cc2N(CC(=O)NCc2cccc(OC)c2)C1=O (stereo not drawn)	94*	14	0.9	0.64	0.1
O=C(CSc1ccc2nnc(-c3ccccc3)n2n1)NCc1ccc2c(c1)OCO2	8	29	0.7	/	0.9
c1coc(-c2nnc3sc(Cc4cccs4)nn23)c1	69*	55*	0.5	0.27	0.3
Cc1ccc(OCc2nnc(SCC(=O)c3ccccc3)n2Cc2ccco2)cc1	97*	95*	0	-0.56	0
COC(=O)C1=C(N)Oc2cc(C)n(CC3CCCO3)c(=O)c2C1c1ccc(Cl)c(Cl)c1 (stereo not drawn)	72*	81*	0.2	-1.9	0.3
CC(=O)Nc1nc(COc2ccccc2)cs1	89*	59*	0.4	1	0.1
CCC(C)NC(=S)NNC(=O)c1ccc(C(C)(C)C)cc1 (stereo not drawn)	/	/	/	2.9	/
O=S(=O)(NCc1cc(-c2ccccc2Cl)no1)c1ccccc1	92*	-140	2.4*	-0.36	0.1
CCOC(=O)C1CCCN(Cc2cc(OC)c(O)c(OC)c2)C1 (stereo not drawn)	11	-6	1.1	1.4	0.9
O=C(CCNS(=O)(=O)c1cccc2nsnc12)N1CC(=O)N(CCc2ccccc2)C(=O)C1	12	4	1	-0.12	0.9
COc1ccc(OC)c(NS(=O)(=O)c2ccc(SC)cc2)c1	/	/	/	-0.18	/
SMILES	CYP2C19 inhib	CYP2C9 inhib	CYP2C9 act	Pyk2 oligo antag	CYP2C19 activ
O=C(COC(=O)Cc1ccc(S(=O)(=O)N2CCOCC2)s1)NCc1ccc(Cl)cc1	73*	86*	0.1	-1.5	0.3
CC1(C)Cc2c(C#N)c(NCCCO)nc(-c3ccccc3)c2CO1	21	61*	0.4	/	0.8
Cn1ccnc1Sc1nc2ccccc2nc1NS(=O)(=O)c1ccccc1	-3	98*	0	-0.17	1
O=C(NCc1ccco1)c1ccccc1NS(=O)(=O)c1ccc2c(c1)OCCO2	56*	-61	1.6	0.13	0.4
Cc1ccc(-c2csc(NC(=O)CSc3ncn(-c4ccccc4)n3)n2)cc1	64*	67*	0.3	-0.12	0.4
CCOC(=O)N1CCC(NC(=O)CSCc2nc(-c3ccc(OC)c(OC)c3)oc2C)CC1	27	32	0.7	0.55	0.7
Cc1csc(NC(=O)CCS(=O)(=O)c2ccc(Br)cc2)n1	42	85*	0.1	1.4	0.6
O=C(Nc1ccc(Br)cc1)C1CCCN1S(=O)(=O)c1cccs1 (stereo not drawn)	96*	90*	0.1	-0.5	0
CC(C)C(=O)Nc1ccc(C(=O)N2CCN(C(=O)c3ccco3)CC2)cc1	9	12	0.9	/	0.9

High-throughput results as filed in PubChem.
